From PubChem BioAssay (Tox21) come the findings set out here.

The nature of assay [1]: Nuclear factor erythroid 2-related factor 2/antioxidant responsive element (Nrf2/ARE) small molecule agonists: qHTS cell viability counter screen in human keratinocytes (AID 1919968; active = well fitted curve in the direction sought with a large enough effect in the repeat runs; an effect the other way counts as inactive or inconclusive; note: nearly all actives have a fitted effect of over 55% in size; note: potency is the fitted concentration of half-maximal effect). The procedure, abridged: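 Viability counter-screen: KeratinoSens reporter cells, DMSO-delivered compounds, 23 h at 37 C, CellTiter-Fluor fluorescence.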
Assay [2] is described as follows: Nuclear factor erythroid 2-related factor 2/antioxidant responsive element (Nrf2/ARE) small molecule agonists: luciferase reporter gene qHTS assay in human keratinocytes (AID 1919969). Note: nearly all actives have a fitted effect of over 35% in size. Note: potency is the fitted concentration of half-maximal effect. On the technique in general: Reporter assays use an easily measured gene product as a stand-in for the process of interest.
In assay [3] the target is Gonadotropin-releasing hormone receptor (Homo sapiens) (UniProt P30968). Nature of the assay: Human gonadotropin-releasing hormone receptor (GnRHR) small molecule agonists, calcium flux assay in GnRHR-HEK293 cells (AID 1920063). Note: nearly all actives have a fitted effect of over 35% in size. In outline: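 Tox21-format agonist screen using human GnRHR-expressing HEK293 cells and a fluorescent calcium dye; kinetic 3-min fluorescence reading after compound addition, 15-point concentration series run in triplicate.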

Assay [4] deals with KiSS-1 receptor (Homo sapiens) (UniProt Q969F8). Nature of the assay: Human kisspeptin (KISS1R) small molecule agonists, calcium flux assay in KISS1R-HEK293 cells (AID 1920064; active = well fitted curve in the direction sought with a large enough effect in the repeat runs; an effect the other way counts as inactive or inconclusive). In outline: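 Intracellular calcium mobilization in KISS1R-HEK293 cells was recorded by fluorescence (Ex/Em 480/540) for 3 min following compound addition to cells pre-loaded 1 h with calcium dye.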
Background: Calcium assays in cells follow changes in intracellular calcium, usually with a dye or a luminescent sensor.

Assay [5] can be described thus: G protein-coupled receptor (GPCR) small molecule agonists, calcium flux assay: HEK293 wild type cell line counter screen (AID 1920065). The procedure, abridged: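 In this agonist-mode screen, ATP is the positive control and DMSO the vehicle. Cells grow 18 h before a 1 h dye incubation at 37 C; signal is taken at Ex/Em 480/540 over 3 min.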
The nature of assay [6]: p53 small molecule agonists, cell-based qHTS assay with rat liver microsomes (AID 1963578). In outline:
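Agonist mode in p53RE-bla reporter cells, with compounds co-incubated 16 h at 37 C alongside 0.5 mg/mL rat liver microsomes and 0.5 mg/mL NADPH (final), followed by a 2 h LiveBLAzer detection step.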
For orientation: qHTS replaces the single test concentration by a dilution series.

Assay [7] in a line: p53 small molecule agonists, cell-based qHTS assay with human liver microsomes: qHTS cell viability counter screen (AID 1963579). Note: nearly all actives have a fitted effect of over 45% in size. Note: potency is the fitted concentration of half-maximal effect. In outline:
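Metabolically activated exposure: compounds, human liver microsomes and NADPH (0.5 mg/mL final apiece) were added to p53RE-bla cells seeded 5 h earlier, left 16 h at 37 C, and then assessed for viability by CellTiter-Glo luminescence.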

Assay [8] is described as follows: p53 small molecule agonists, cell-based qHTS assay: qHTS cell viability counter screen (AID 1963581). Note: nearly all actives have a fitted effect of over 45% in size. In outline:
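Compounds are pinned onto HCT-116 p53RE-bla cells and left 16 h at 37 C. Following the reporter FRET read, ATP is quantified by CellTiter-Glo luminescence after 30 min at room temperature.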

Assay [9] in a line: p53 small molecule agonists, cell-based qHTS assay (AID 1963582; active = well fitted activation curve with a large enough effect in the signal ratio in the repeat runs, not every such curve was filed as active; the % refers to the signal ratio). The procedure, abridged:
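Agonist activity was scored from beta-lactamase FRET fluorescence in p53RE-bla cells treated 16 h at 37 C with compounds in DMSO, substrate incubation being 2 h at room temperature.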

For assay [10], the target named is 5-hydroxytryptamine receptor 2A (Homo sapiens) (UniProt P28223). As to the kind of experiment: 5-hydroxytryptamine receptor 2A (HTR2A) small molecule agonists, cell-based qHTS assay (AID 1963587). Note: nearly all actives have a fitted effect of over 30% in size. In outline: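 CHO cells stably expressing human HTR2A, plated 18 h, loaded with calcium dye 1 h at 37 C. Agonist mode: compounds added and intracellular calcium fluorescence recorded kinetically for 2 min at 1 sec intervals.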

Assay [11] concerns the target Muscarinic acetylcholine receptor M1 (Homo sapiens) (UniProt P11229). Nature of the assay: Cholinergic receptor muscarinic 1 (CHRM1) small molecule antagonists, cell-based qHTS assay (AID 1963588). Note: nearly all actives have a fitted effect of over 40% in size. Note: potency is the fitted concentration of half-maximal effect. In outline: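 CHRM1-CHO calcium-flux assay, antagonist mode. Cells were seeded 18 h, dye-loaded 1 h at 37 C and given compound for 5 min at RT, then acetylcholine was added at 50nM. FDSS fluorescence was read 3 min; 15 concentrations, three runs.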

Assay [12] shares this target. As to the kind of experiment: Cholinergic receptor muscarinic 1 (CHRM1) small molecule agonists, cell-based qHTS assay (AID 1963589). Note: nearly all actives have a fitted effect of over 35% in size. The procedure, abridged: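 Stable CHRM1-CHO cells (human receptor) were incubated 18 h, dye-loaded for 1 h at 37 C and exposed to test compounds for agonist activity, with calcium-dependent fluorescence followed kinetically.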
Assay [13] is described as follows: cAMP Responsive Elements (CRE) small molecule agonists, cell-based qHTS assay (AID 1963590). In outline: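 FRET-based beta-lactamase readout (LiveBLAzer B/G, 2 h RT) quantified CRE activation in HEK 293T CRE-bla cells after 3 h treatment with DMSO-dissolved compounds.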
Assay [14] can be described thus: cAMP Responsive Elements (CRE) small molecule antagonists, cell-based qHTS assay (AID 1963591; active = well fitted inhibition curve with a large enough effect in the signal ratio in the repeat runs, not every such curve was filed as active; the % refers to the signal ratio). In outline:
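qHTS in CRE-bla HEK 293T cells: compound in DMSO, then 0.25 uM NKH477 (final), 3 h at 37 °C/5% CO2; beta-lactamase FRET read-out after 2 h substrate incubation.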

The target of assay [15] is Beta-2 adrenergic receptor (Homo sapiens) (UniProt P07550). Nature of the assay: Adrenergic beta2 receptor (ADRB2) small molecule antagonists, cell-based qHTS assay (AID 1963592). Note: series mostly up to about 92 µM; nearly all actives have a fitted effect of over 50% in size. The procedure, abridged:
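Cells (CHO, stable ADRB2 overexpression) incubated 18-20hr at 37C; compounds added from DMSO; agonist mix (1nM isoproterenol, 100uM IBMX, 25uM Ro-20-1724) added; 0.5hr RT; d2-cAMP and anti-cAMP-cryptate added; 1hr RT; 665/615 nm read.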

Assay [16] deals with D(2) dopamine receptor (Homo sapiens) (UniProt P14416). Nature of the assay: Dopamine D2 receptor (DRD2) small molecule agonists, cell-based qHTS assay (AID 1963594). Note: nearly all actives have a fitted effect of over 35% in size. In outline:
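HEK293 cells stably expressing human DRD2, pre-treated with PDE inhibitor Ro20-1724 (0.1 mM final) and compound 10 min at room temperature, then stimulated with NKH477 (200nM […]) for 30 min. cAMP read by HTRF (665/620 nm).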

Assay [17] has the same target. As to the kind of experiment: Dopamine D2 receptor (DRD2) small molecule antagonists, cell-based qHTS assay (AID 1963595; active = well fitted inhibition curve with a large enough effect in the signal ratio in the repeat runs, with a control signal flat; the % refers to the signal ratio; note: potency is the fitted concentration of half-maximal effect). In outline:
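Stable D2 receptor HEK293 line, 24 h after seeding. Compound preincubated 10 min, then quinpirole (12 nM) with forskolin analogue NKH477 (200 nM), 30 min, room temperature. Detection by time-resolved FRET of cAMP.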

The nature of assay [18]: p53 small molecule agonists, cell-based qHTS assay with rat liver microsomes: qHTS cell viability counter screen (AID 1963580). Note: nearly all actives have a fitted effect of over 45% in size. Note: potency is the fitted concentration of half-maximal effect. In outline:
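p53RE-bla HCT-116 cells were exposed 16 h at 37 C to compounds with rat liver microsomes (0.5 mg/mL) and NADPH (0.5 mg/mL). Viability was measured in the same wells as ATP content by CellTiter-Glo luminescence.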

Assay [19] deals with 5-hydroxytryptamine receptor 2A (Homo sapiens) (UniProt P28223). As to the kind of experiment: 5-hydroxytryptamine receptor 2A (HTR2A) small molecule antagonists, cell-based qHTS assay (AID 1963586). Note: nearly all actives have a fitted effect of over 45% in size. In outline:
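Antagonist-mode intracellular calcium assay: DOI (4 nM) added after 5 min compound pre-incubation at room temperature to dye-loaded HTR2A-CHO cells. Fluorescence followed for 3 min, sampled every second.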

Assay [20] addresses Beta-2 adrenergic receptor (Homo sapiens) (UniProt P07550). As to the kind of experiment: Adrenergic beta2 receptor (ADRB2) small molecule agonists, cell-based qHTS assay (AID 1963593).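 Note: CHO cells stably overexpressing human ADRB2.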 The procedure, abridged: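 CHO cells stably over-expressing ADRB2 were plated overnight at 37C, then dosed with compounds plus a stimulation mix containing 100uM IBMX and 25uM Ro-20-1724 for 0.5hr at room temperature. cAMP was measured by HTRF competition, 1hr.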

Each structure is given as a SMILES string. Results filed as inconclusive are left out. Calls of active or inactive are those of the source. Unless noted, calls come from the whole dose curve.

5-hydroxytryptamine receptor 2A (Homo sapiens), sequence (P28223 whole entry, looked up): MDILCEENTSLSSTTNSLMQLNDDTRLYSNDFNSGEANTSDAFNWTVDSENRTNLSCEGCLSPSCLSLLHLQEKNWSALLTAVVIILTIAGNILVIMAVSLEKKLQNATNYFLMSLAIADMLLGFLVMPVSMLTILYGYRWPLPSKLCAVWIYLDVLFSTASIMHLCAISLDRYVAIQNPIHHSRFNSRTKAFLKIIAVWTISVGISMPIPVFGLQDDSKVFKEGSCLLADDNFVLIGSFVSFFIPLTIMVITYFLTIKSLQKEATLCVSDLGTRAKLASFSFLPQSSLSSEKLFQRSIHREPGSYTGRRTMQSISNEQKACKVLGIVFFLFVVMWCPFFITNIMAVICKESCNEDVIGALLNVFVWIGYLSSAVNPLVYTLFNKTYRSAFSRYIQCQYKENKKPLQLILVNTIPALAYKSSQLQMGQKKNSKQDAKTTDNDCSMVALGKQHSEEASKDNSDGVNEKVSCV
Gonadotropin-releasing hormone receptor (Homo sapiens), sequence (P30968 whole entry, looked up): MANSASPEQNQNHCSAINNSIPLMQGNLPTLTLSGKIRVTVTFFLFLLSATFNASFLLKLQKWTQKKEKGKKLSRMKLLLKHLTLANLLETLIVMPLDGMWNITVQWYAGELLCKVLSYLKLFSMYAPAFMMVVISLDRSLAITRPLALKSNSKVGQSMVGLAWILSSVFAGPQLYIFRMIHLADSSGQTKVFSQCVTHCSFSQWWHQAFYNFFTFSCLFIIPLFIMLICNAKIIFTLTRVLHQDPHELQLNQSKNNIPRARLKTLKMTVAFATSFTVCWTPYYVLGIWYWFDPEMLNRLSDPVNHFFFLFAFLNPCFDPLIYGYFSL
KiSS-1 receptor (Homo sapiens), sequence (Q969F8 whole entry, looked up): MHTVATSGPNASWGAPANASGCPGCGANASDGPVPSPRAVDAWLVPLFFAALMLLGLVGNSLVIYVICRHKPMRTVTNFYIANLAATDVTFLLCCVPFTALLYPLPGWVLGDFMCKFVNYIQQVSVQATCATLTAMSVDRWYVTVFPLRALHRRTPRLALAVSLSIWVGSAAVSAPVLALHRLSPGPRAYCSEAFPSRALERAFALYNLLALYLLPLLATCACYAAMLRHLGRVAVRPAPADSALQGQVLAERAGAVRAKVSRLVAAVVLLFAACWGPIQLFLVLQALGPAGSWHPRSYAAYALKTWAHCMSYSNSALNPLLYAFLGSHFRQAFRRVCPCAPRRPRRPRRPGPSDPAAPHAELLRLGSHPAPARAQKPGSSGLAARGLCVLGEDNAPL
Beta-2 adrenergic receptor (Homo sapiens), sequence (P07550 whole entry, looked up): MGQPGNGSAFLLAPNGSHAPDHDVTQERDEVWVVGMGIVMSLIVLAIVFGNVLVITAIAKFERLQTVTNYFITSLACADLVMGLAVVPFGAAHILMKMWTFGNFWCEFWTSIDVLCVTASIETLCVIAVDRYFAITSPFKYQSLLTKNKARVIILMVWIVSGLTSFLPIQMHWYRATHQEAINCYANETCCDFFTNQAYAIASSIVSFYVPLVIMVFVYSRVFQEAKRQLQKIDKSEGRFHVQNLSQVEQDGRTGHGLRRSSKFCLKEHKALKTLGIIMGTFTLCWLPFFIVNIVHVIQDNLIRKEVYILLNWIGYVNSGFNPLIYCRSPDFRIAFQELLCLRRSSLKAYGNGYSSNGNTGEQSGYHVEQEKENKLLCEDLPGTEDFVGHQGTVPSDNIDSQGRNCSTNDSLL
D(2) dopamine receptor (Homo sapiens), sequence (P14416 whole entry, looked up): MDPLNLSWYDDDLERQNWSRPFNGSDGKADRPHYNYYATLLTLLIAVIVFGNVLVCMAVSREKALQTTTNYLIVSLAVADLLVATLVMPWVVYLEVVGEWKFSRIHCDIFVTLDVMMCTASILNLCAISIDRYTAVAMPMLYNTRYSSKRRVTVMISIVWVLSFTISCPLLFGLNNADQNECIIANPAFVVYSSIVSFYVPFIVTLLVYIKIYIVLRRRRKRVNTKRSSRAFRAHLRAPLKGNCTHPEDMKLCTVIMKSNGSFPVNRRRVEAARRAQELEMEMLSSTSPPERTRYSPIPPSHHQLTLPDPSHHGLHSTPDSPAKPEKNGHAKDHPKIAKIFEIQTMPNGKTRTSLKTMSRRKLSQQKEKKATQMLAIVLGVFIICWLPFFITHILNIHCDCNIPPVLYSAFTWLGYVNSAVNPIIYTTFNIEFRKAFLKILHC
Muscarinic acetylcholine receptor M1 (Homo sapiens), sequence (P11229 whole entry, looked up): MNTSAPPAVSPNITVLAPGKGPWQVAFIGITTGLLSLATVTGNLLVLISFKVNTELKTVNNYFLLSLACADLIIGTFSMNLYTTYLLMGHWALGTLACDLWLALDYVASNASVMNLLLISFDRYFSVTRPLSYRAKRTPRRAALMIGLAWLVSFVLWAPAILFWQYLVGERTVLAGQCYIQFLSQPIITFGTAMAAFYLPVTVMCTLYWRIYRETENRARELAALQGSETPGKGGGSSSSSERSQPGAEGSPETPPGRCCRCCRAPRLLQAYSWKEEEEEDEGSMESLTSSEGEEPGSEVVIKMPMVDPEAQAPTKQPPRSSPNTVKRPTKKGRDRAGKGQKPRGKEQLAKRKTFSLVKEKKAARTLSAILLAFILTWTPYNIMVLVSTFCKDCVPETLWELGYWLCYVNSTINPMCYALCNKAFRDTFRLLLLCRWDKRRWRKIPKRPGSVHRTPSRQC

In the case of `CC(=O)c1ccc2c(c1)[C@H](NC(=O)c1ccc(F)cc1)[C@@H](O)C(C)(C)O2`, the Potency entry in assay [1], in [2], in assay [3], in assay [4], in assay [5] and in [6] was “inactive” in each case. Further, the Potency entry in [7], in [8], in [9], in [10], in assay [11] and in assay [12] was “inactive” in each case. Besides, the Potency entry in [13], in [14], in assay [15], in assay [16] and in assay [17] was “inactive” in each case.

Turning to `CC(C)OC(=O)CCC(=O)OC(C)C`, the Potency result in assay [1], in assay [2], in [3], in [4], in assay [5] and in assay [6] was “inactive” each time. Moreover, the Potency result in assay [18], in assay [8], in [9], in [19], in assay [10] and in assay [11] was “inactive” throughout. Besides, the Potency result in assay [12], in assay [13], in assay [14], in [15], in assay [16] and in [17] was “inactive” each time.

Regarding `CC(C)(C)CC(C)(C)c1ccccc1O`, the Potency in [1] is 27.4 µM (active); in assay [7] it was 41 µM (active); in [18] it was 41 µM (active); in assay [17], 61.4 µM (active). Besides, the Potency result in assay [2], in [3], in assay [4], in [5], in assay [6] and in [11] was “inactive” in each case. Further, the Potency entry in assay [12], in assay [15] and in assay [16] was “inactive” each time.

On to `ClCCOCCOCCCl`, for which the Potency result in assay [1], in [2], in assay [3], in assay [4], in [5] and in assay [6] was “inactive” throughout. The Potency entry in assay [7], in assay [8], in assay [9], in assay [19], in [10] and in assay [11] was “inactive” in each case. In addition, the Potency entry in assay [12], in assay [13], in assay [14], in assay [15], in assay [20] and in [17] was “inactive” in each case.

`CN(C)CCOC(c1ccccc1)c1ccc(Br)cc1` (centres undefined): the Potency result in assay [1], in assay [2], in assay [3], in assay [4], in assay [5] and in assay [6] was “inactive” in each case. In addition, the Potency entry in [7], in [18], in [9], in assay [12], in assay [13] and in assay [14] was “inactive” in each case. In addition, the Potency result in assay [15], in assay [20], in assay [16] and in [17] was “inactive” in each case. In assay [11], the Potency is 3.65 µM (active).

Regarding `O=C1c2ccccc2Cc2ccccc21`, the Potency result in [1], in assay [3], in assay [4], in assay [5], in [6] and in assay [7] was “inactive” each time. In addition, the Potency entry in [18], in assay [8], in [10], in assay [12], in assay [15] and in assay [16] was “inactive” throughout. The Potency result in assay [17] was “inactive”. Further, the Potency in assay [2] was 61.6 µM (active).

On to `CN1CCN(C(=O)C2CCCCC2)CC1`, for which the Potency result in assay [1], in [2], in [3], in assay [4], in assay [5] and in [6] was “inactive” each time. The Potency entry in assay [7], in assay [8], in assay [9], in assay [19], in assay [10] and in assay [11] was “inactive” throughout. Moreover, the Potency entry in assay [12], in [14], in assay [15], in assay [20] and in assay [16] was “inactive” throughout.
